# Assay results reported in PubChem BioAssay (Tox21).
# Results filed as inconclusive are left out. Unmarked numbers belong to inactive results. The source made the active and inactive calls. Calls come from the whole dose curve; as a rule, active = well fitted cell-killing curve with a large enough effect in the repeat runs; inconclusive = weak or mixed curves, or effect the other way; inactive = no such curve, though single readings can be large or run the other way.
# Assay: qHTS assay to identify small molecule antagonists of the glucocorticoid receptor (GR) signaling pathway - cell viability counter screen (AID 720693); note: nearly all actives have a fitted effect of over 55% in size
# Settings: GR-bla HeLa viability, CellTiter-Glo luminescence, 18 h, with 5 nM dexamethasone present; series mostly up to 58.5 µM; viability change, negative = cytotoxic: at the top concentration
# Text: National Center for Advancing Translational Sciences [NCATS]
# NIH Chemical Genomics Center [NCGC]
# U.S. Environmental Protection Agency [EPA]
# National Institutes of Environmental Health Sciences [NIEHS]
# National Toxicology Program [NTP]
# U.S. Food and Drug Administration [FDA]
# The Glucocorticoid receptor (GR) is one of the members of the nuclear receptor family of ligand-dependent transcription factors. GR plays a critical role in carbohydrate, protein and lipid metabolisms and programmed cell death. CellSensor GR-bla HeLa cell line (Invitrogen) contains a beta-lactamase reporter gene under the control of the glucocorticoid response element stably integrated into HeLa cells, a cervical cancer cell line that expresses glucocorticoid receptor. The activation of the reporter gene under culture conditions can be detected by fluorescence intensity. This cell line has been used to screen the Tox21 10K compound library and to identify the compounds that inhibit the GR signaling. The cytotoxicity of the Tox21 compound library against the GR-bla HeLa cell line was tested in parallel by measuring the cell viability using CellTiter-Glo assay in the same wells.
# Tox21 Assay Protocol Summary:
# The GR-bla HeLa cells were dispensed at 1500 cells/5 ul/well in 1536-well black wall/clear bottom plates using a Multidrop Combi (ThermoFisher Scientific, Waltham, MA) dispenser. After the assay plates were incubated at a 37 C/5% CO2 incubator for 4 hours, 23 nL of compounds dissolved in DMSO, positive controls or DMSO only was transferred to the assay plate by a pintool station (Kalypsys, San Diego, CA), followed by addition of 1 uL of dexamethasone (5 nM, final concentration in the well). The plates were incubated at 37 C for 18 hours. After 1 uL of LiveBLAzerTM B/G FRET substrate was added using a Flying Reagent Dispenser (Aurora Discovery, San Diego, CA), the plates were incubated at room temperature (RT) for 2 hours, and fluorescence intensity was measured by an Envision plate reader (PerkinElmer, Shelton, CT). After measurement of bla assay, 3 ul CellTiter-Glo (Promega, Madison, WI) was added to measure the cytotoxicity and the plates were then incubated at RT for 30 min. The luminescence was measured using a ViewLux (Perkin Elmer) plate reader.
# % is set by controls: 0 for no effect and ±100 for the full control effect.
Compound,"viability change, negative = cytotoxic",Potency
CCN(CC)C(C)CN1c2ccccc2Sc2ccccc21 (stereo not given),10.4% [at 27 µM],
CC(C)CCCCCCOC(=O)c1ccc(C(=O)OCCCCCCC(C)C)c(C(=O)OCCCCCCC(C)C)c1,0.719%,
O=c1c2ccccc2nnn1CCl,8.28%,
CN(C)C/C=C(/c1ccc(Br)cc1)c1cccnc1,9.76%,
CCCCCCOC(=O)CCC,-1.14%,
CCN(CCO)CCCC(C)Nc1ccnc2cc(Cl)ccc12 (stereo not given),4.4%,
CCCCCC(CO)CCC (stereo not given),-0.482%,
CCOC(=O)C1=NN(c2ccccc2)C(=O)C1,16.6%,
Cc1ccccn1,,inactive
S=C(S)NCCNC(=S)S,-16.4%,
C=CC[N+]1([C@H]2C[C@H]3[C@@H]4CC[C@H]5C[C@H](OC(C)=O)[C@@H](N6CCCCC6)C[C@]5(C)[C@H]4CC[C@]3(C)[C@H]2OC(=O)CC)CCCCC1,1.88%,
COc1ccc([C@@H]2Sc3ccccc3N(CCN(C)C)C(=O)[C@@H]2OC(C)=O)cc1,-8.92%,
COCCO,15.5%,
O=C(O)Cn1c(C(=O)Nc2nc(-c3ccccc3Cl)cs2)cc2ccccc21,19.4%,
CC(C)NCC(O)COc1ccc(CC(N)=O)cc1 (stereo not given),-0.75%,
CN1CCN(C2=Nc3cc(Cl)ccc3Nc3ccccc32)CC1,0.582%,
Cc1cccc(C(C)(C)C)c1O,-0.466%,
C=CC(=O)OCCOC(=O)CCC(=O)O,8.47%,
Cc1ccccc1N=Nc1ccc(N=Nc2c(O)ccc3ccccc23)c(C)c1,-1.12%,
CCCCCCCCCCCCCCCBr,-1.6%,

Compound,"viability change, negative = cytotoxic",Potency
C=CCCCCCC,-7.55%,
CN(C(=O)CCCOc1ccc2[nH]c(=O)ccc2c1)C1CCCCC1,1.33%,
CC(C)(C)c1ccc(S)cc1,-3.56%,
O=S(=O)(O)c1ccc(O)c2ncccc12,2.44%,
CCCCOc1ccc(CC(=O)NO)cc1,-1.2% [at 27 µM],
CC/C(=C\C(=N/O)C(N)=O)C(C)[N+](=O)[O-] (stereo not given),-0.464%,
CCCC(C)C,23.1% [at 78.9 µM],
CCCCC(CC)(CO)CO,10.1%,
O=C(CC(=O)c1ccccc1)c1ccccc1,-5.2% [at 78.9 µM],
ClC(Cl)(Cl)c1ccc(C(Cl)(Cl)Cl)cc1,-1.01%,
CCN(CC)C(C)=O,-3.97% [at 78.9 µM],
O=[N+]([O-])c1cccc(Cl)c1Cl,-1.39%,
CC(=O)O[C@@H]1C(=O)O[C@@H]2[C@H]1OC(=O)[C@@H]2OC(C)=O,-4.44%,
CC(C)(C)c1cc(CO)cc(C(C)(C)C)c1O,-3.28% [at 78.9 µM],
CC(CN)CCCN (stereo not given),-3.69%,
CCCCCCCCCCCCC(=O)O,8.23% [at 78.9 µM],
C[C@@H](C1=C(CCN(C)C)Cc2ccccc21)c1ccccn1,8.13%,
Cc1cc(O)ccc1N,-2.78% [at 78.9 µM],
CC(=O)/C=C/C1C(C)=CCCC1(C)C (stereo not given),11.9%,
C=CC(C)(CCC=C(C)C)OC(=O)c1ccccc1 (stereo not given),14.3%,
